“And” between values parts separate entries of the source, which are not always exact repeats. Equal values may be shown once. Results filed as inconclusive are left out. The source made the active and inactive calls. Unless noted, calls follow the shape of the dose curve; as a rule, active = well fitted curve in the direction sought with a large enough effect; inconclusive = small, poorly fitted or top-dose-only effect, or another doubt; inactive = no such curve, though single readings can be large; an effect the other way counts as inactive or inconclusive.
Tests used:
[1] = Cytometry Cell-Based qHTS for Inhibitors of the mTORC1 Signaling Pathway in MEF cells (AID 2668);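 also: Tsc2-/- p53-/- mouse embryonic fibroblasts stably re-expressing wild-type Tsc2; percent cells positive for phospho-rpS6 Ser235/236 relative to propidium iodide stain; series mostly up to about 38 µM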
Summary of the method: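 MEFs (Tsc2-/-, p53-/- stably expressing WT Tsc2) treated 24 h at 37 degree Celsius, fixed, stained with Alexa-488 anti-phospho-rpS6 Ser235/236 and propidium iodide; Acumen laser scanning. Reported as % positive cells, phospho-S6 normalized to PI.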

[2] = molecular target: Ubiquitin carboxyl-terminal hydrolase 2 (Homo sapiens) (UniProt O75604); test: qHTS Validation Assay for Inhibitors of Ubiquitin-specific Protease USP2a Using CHOP2 as the Reporter (AID 463106)
Summary of the method: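 Inhibition is expressed relative to NEM as the full-inhibition control, with concentration-response curves classed by fit quality, magnitude and activity. Enzyme (USP2 core, 10nM) meets 25nM Ub-CHOP2 after compound preincubation; readings are taken at 60min.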

[3] = molecular target: DNA polymerase III PolC-type (Bacillus subtilis (strain 168)) (UniProt P13267); test: qHTS Validation Assay for the Inhibitors of DNA Replication in Gram-Positive Bacteria (AID 485295);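 also: PicoGreen fluorescence of double-stranded DNA made on primed circular M13 template; series mostly up to about 57 µM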
Summary of the method: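 Reconstituted B. subtilis Pol III holoenzyme (PolC, beta clamp, SSB, primase) preincubated with compound, then M13Gori single-stranded circular template with dNTPs/NTPs added; room temperature reaction. Stopped with EDTA/PicoGreen; dsDNA fluorescence read, EDTA as full-inhibition control.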

[4] = molecular target: Tumor susceptibility gene 101 protein (Homo sapiens) (UniProt Q99816); test: qHTS Validation Assay for Iinhibitors of HIV-1 Budding by Blocking the Interaction of PTAP/TSG101 (AID 485342; calls by dose curve)
Chain of Tumor susceptibility gene 101 protein (Homo sapiens) (Q99816 whole entry, looked up, the tested form may be a part): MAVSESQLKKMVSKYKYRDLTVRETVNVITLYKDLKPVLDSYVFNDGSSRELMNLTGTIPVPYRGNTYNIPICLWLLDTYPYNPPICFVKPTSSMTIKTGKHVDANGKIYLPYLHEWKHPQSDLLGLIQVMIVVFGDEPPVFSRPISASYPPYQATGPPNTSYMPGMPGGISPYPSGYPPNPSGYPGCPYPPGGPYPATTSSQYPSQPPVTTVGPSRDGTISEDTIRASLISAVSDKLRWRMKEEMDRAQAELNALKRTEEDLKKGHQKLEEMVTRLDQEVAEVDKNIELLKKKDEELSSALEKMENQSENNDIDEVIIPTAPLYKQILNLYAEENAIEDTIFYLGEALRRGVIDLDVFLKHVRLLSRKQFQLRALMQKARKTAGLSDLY
Summary of the method: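 Tsg101 binding domain (10 uM) with FITC-labeled PTAP peptide (50 nM) in HEPES pH 7.5 buffer, 20 min at r.t. with compounds. Binding measured by fluorescence polarization.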

[5] = molecular target: Beta-2 adrenergic receptor (Homo sapiens) (UniProt P07550); test: qHTS validation assay of beta-arrestin-biased ligands of beta2-adrenergic receptor (AID 485366)
Chain of Beta-2 adrenergic receptor (Homo sapiens) (P07550 whole entry, looked up): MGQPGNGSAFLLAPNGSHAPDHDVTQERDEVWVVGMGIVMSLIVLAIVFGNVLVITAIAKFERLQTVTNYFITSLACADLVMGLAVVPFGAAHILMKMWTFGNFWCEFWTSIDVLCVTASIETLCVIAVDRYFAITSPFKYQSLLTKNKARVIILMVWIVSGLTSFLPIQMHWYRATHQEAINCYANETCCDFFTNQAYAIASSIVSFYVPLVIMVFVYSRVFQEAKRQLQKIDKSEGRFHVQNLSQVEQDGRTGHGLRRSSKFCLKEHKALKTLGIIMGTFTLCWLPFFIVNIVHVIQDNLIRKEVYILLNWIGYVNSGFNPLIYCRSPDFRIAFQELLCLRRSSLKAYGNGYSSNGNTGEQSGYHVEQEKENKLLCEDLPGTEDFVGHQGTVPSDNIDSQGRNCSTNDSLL
Summary of the method: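 qHTS, Tango cells, 1500 cells/well, DMEM + 1% FBS. Cpd 18 hr at 37 degrees C. Luciferin/ATP/CoA detection mix, 15 min RT, luminescence read. %Activity from corrected signal; CRC fit, curve class.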

[6] = molecular target: ATP-dependent 6-phosphofructokinase (Trypanosoma brucei brucei) (UniProt O15648); test: qHTS Validation Assay to Find Inhibitors of T. brucei phosphofructokinase (AID 485368)
Summary of the method: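 Luminescent ADP detection measures PFK turnover of fructose-6-phosphate (0.5 mM) with ATP (0.1 mM) at pH 8.0. Reaction runs 45 min at room temperature with 1.25 nM enzyme; inhibitors tested as titrations up to 57 uM.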

[7] = Quantitative high throughput screen for delayed death inhibitors of the malarial parasite plastid, 96 hour incubation (AID 488745); also: nearly all actives have a fitted effect of over 70% in size; also: potency is read from the fitted curve at half-maximal effect
Summary of the method: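 Decreased firefly luciferase luminescence indicates inhibited growth of reporter-integrated P. falciparum after two generations (96 h, 37 C, 5% CO2). Infected erythrocytes at 0.1% parasitemia, 2% hematocrit, in Albumax-supplemented RPMI 1640.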

[8] = Quantitative high throughput screen for delayed death inhibitors of the malarial parasite plastid, 48 hour incubation (AID 488752); also: nearly all actives have a fitted effect of over 65% in size; also: potency is read from the fitted curve at half-maximal effect
Summary of the method: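 One-generation (48 h) growth assay: a decrease in luciferase signal from an integrated reporter in P. falciparum-infected red cells (0.1% parasitemia, 2% hematocrit) after compound exposure at 37 C indicates parasite inhibition.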

[9] = molecular target: Thioredoxin reductase 1, cytoplasmic (Rattus norvegicus) (UniProt O89049); test: qHTS Assay for Substrates of Mammalian Selenoprotein Thioredoxin Reductase 1 (TrxR1) (AID 488772);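 also: series mostly up to about 57 µM; a drop in NADPH fluorescence below the no-compound background marks a TrxR1 substrate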
Chain of Thioredoxin reductase 1, cytoplasmic (Rattus norvegicus) (O89049 whole entry, looked up): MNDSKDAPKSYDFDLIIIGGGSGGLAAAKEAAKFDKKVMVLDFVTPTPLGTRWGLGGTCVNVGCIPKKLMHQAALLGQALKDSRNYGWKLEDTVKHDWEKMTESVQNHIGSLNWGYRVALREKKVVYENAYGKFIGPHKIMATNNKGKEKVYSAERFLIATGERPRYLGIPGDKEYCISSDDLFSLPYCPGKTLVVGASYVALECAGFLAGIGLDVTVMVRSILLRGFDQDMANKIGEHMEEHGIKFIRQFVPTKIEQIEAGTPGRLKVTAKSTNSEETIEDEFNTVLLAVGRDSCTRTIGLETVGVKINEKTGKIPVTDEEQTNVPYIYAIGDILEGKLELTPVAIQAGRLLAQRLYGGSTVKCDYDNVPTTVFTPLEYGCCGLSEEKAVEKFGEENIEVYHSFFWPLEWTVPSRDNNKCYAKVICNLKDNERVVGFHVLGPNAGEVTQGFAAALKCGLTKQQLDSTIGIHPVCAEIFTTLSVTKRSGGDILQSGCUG
Summary of the method: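 In this dual-purpose format, potential substrates are identified from the first fluorescence read after selenite addition, not from the 8-minute delta. Rat enzyme is preincubated with NADPH and then with compound at ~22 deg C.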

[10] = molecular target: Thioredoxin reductase 1, cytoplasmic (Rattus norvegicus) (UniProt O89049); test: qHTS Assay for Inhibitors of Mammalian Selenoprotein Thioredoxin Reductase 1 (TrxR1) (AID 488773); conditions: Potency: inhibition; also: nearly all actives have a fitted effect of over 40% in size; also: potency is read from the fitted curve at half-maximal effect
Summary of the method: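 Inhibition is scored from the loss of NADPH fluorescence between first and last reads of an 8-min kinetic run. Selenite (400 uM) was the substrate, added after 15 min compound preincubation at room temperature.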

[11] = molecular target: M-phase phosphoprotein 8 (Homo sapiens) (UniProt Q99549); test: qHTS Validation Assay for Inhibitors for MPP8 Chromodomain Interactions with Methylated Histone Tails (AID 488949); also: nearly all actives have a fitted effect of over 55% in size; also: potency is read from the fitted curve at half-maximal effect
Chain of M-phase phosphoprotein 8 (Homo sapiens) (Q99549 whole entry, looked up): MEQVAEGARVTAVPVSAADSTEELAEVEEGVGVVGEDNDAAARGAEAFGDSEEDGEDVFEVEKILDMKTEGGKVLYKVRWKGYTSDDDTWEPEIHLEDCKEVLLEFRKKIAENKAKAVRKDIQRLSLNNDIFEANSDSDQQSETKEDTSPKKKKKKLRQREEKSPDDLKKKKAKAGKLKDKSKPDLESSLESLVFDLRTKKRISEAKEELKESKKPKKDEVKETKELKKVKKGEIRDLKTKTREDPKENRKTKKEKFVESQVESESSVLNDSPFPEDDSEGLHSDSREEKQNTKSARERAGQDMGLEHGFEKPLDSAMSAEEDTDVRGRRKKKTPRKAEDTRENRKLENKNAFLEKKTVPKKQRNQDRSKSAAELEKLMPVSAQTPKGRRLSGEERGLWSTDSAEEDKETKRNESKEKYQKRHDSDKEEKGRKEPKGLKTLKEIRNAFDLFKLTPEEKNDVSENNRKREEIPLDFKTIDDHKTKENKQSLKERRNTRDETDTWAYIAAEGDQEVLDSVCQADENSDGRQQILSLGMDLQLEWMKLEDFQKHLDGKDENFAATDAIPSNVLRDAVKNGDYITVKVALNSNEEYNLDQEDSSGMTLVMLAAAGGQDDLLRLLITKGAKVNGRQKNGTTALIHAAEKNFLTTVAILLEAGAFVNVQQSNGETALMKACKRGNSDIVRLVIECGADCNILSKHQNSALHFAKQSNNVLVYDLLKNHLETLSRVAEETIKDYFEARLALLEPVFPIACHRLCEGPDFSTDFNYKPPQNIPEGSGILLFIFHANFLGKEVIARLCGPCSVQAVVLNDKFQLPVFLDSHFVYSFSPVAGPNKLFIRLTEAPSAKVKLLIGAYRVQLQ
Summary of the method: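 MPP8 (50 nM) was pre-bound to 50 nM biotinylated H3(1-18)K9me3 peptide in PBS pH 7.4 with 0.01% Tween-20. Compounds were then added for 30 min at room temperature, and complex disruption was read by AlphaScreen with streptavidin donor and nickel-chelate acceptor beads.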

[12] = molecular target: Chromobox protein homolog 1 (Homo sapiens) (UniProt P83916); test: qHTS Validation Assay for Inhibitors of HP1-beta Chromodomain Interactions with Methylated Histone Tails (AID 488953); also: nearly all actives have a fitted effect of over 50% in size; also: potency is read from the fitted curve at half-maximal effect
Chain of Chromobox protein homolog 1 (Homo sapiens) (P83916 whole entry, looked up): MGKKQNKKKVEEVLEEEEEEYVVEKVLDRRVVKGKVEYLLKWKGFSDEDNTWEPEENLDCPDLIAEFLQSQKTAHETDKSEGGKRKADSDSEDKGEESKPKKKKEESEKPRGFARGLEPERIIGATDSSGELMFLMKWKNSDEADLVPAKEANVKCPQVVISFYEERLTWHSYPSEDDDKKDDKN
Summary of the method: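 AlphaScreen proximity signal from streptavidin donor and nickel chelate acceptor beads (final 10 ug/mL) after 30 min dark incubation. Compounds had 30 min at room temperature with preformed complex of 50 nM HP1-beta and 50 nM b-H3(1-18)K9me3 in PBS pH 7.4 with 0.01% Tween-20.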

[13] = molecular target: Methanococcus maripaludis chaperonin (MmCpn) (UniProt Q6LX38); test: High-Throughput Screening for Modulators of Cytosolic Chaperonin Activity: MmCpn Primary Screen (AID 488978);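 also: 50 nM MmCpn enzyme hydrolysing 30 µM ATP at 37 °C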
Chain of Methanococcus maripaludis chaperonin (MmCpn) (Q6LX38 1-543): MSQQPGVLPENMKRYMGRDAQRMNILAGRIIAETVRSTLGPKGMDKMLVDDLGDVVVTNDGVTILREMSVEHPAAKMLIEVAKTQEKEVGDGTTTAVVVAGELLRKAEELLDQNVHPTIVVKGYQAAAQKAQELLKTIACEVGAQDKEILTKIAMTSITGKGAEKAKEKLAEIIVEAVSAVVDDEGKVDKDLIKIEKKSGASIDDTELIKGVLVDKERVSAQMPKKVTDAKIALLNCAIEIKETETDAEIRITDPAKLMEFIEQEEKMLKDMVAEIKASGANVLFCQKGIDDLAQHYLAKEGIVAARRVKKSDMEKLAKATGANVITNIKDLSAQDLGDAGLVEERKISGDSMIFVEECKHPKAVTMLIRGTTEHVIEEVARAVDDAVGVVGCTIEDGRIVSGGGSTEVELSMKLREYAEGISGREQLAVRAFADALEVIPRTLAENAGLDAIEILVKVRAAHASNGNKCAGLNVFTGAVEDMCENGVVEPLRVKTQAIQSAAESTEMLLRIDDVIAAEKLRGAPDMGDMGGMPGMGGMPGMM
Summary of the method: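 MmCpn at 50 nM final was preincubated 5 min at RT with compound. ATP was then added at 30 uM final for 10 min at 37 C. ADP formed was detected by Transcreener HTRF (665/590 nm).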

[14] = molecular target: Transient receptor potential cation channel subfamily V member 1 (Homo sapiens) (UniProt Q8NER1); test: HTS Assay for Compounds that Act as Enhancers of the Vanilloid Receptor 1 (AID 488979)
Chain of Transient receptor potential cation channel subfamily V member 1 (Homo sapiens) (Q8NER1 whole entry, looked up): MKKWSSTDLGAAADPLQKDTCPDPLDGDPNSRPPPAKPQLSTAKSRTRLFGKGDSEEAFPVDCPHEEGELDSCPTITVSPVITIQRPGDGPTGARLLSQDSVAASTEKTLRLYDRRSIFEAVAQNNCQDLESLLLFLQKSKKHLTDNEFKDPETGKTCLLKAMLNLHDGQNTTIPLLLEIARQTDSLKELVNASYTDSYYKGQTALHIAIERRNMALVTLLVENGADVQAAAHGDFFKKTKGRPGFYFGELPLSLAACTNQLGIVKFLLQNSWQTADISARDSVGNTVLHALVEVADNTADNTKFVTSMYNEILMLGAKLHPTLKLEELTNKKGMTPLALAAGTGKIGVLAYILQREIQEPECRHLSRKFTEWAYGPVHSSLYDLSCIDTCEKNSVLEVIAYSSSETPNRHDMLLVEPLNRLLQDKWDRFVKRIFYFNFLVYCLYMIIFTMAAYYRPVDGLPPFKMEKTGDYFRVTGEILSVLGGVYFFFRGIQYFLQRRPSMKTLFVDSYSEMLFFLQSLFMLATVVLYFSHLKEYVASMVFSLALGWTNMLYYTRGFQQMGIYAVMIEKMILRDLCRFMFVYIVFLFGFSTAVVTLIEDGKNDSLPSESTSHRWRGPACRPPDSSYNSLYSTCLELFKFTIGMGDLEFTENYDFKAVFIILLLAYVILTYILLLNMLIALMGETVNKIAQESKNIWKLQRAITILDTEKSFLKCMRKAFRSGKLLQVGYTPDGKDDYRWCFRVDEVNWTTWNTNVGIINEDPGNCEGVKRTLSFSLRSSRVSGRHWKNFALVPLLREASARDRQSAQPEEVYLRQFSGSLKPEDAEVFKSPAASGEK
Summary of the method: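 TRPV1-expressing cells loaded with Fluo-8 calcium dye; compounds added and calcium influx read kinetically for 3 min (agonist phase), then capsaicin at EC20 added and read 2 min more for enhancement. Fluorescence ex 480/em 520 nm.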

[15] = molecular target: Thyrotropin receptor (Homo sapiens) (UniProt P16473); test: qHTS Assay for Antagonists of the Thyroid Stimulating Hormone Receptor (AID 488980); also: series mostly up to about 58 µM
Chain of Thyrotropin receptor (Homo sapiens) (P16473 whole entry, looked up): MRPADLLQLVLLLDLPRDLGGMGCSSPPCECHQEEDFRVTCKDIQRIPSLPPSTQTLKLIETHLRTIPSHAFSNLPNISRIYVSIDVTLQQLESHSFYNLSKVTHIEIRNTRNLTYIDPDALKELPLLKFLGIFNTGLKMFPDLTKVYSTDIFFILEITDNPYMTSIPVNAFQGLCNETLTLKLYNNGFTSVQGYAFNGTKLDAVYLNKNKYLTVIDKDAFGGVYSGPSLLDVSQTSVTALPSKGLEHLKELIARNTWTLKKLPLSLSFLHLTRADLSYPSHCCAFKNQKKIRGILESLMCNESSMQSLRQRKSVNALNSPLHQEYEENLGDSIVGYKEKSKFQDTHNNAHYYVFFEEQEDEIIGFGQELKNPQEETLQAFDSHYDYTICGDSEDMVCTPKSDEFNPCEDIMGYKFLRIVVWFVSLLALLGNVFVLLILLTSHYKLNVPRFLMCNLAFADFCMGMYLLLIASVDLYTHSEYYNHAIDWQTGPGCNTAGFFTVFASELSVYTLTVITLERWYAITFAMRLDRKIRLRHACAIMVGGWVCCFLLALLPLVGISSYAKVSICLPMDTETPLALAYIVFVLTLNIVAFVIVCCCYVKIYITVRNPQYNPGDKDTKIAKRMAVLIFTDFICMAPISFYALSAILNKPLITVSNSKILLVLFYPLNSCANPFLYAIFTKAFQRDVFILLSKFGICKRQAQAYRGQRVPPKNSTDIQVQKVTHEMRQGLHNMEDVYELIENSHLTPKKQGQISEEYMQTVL
Summary of the method: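 TSHR-transfected HEK293 cells (2000/well) in HEPES-buffered HBSS with 70 uM RO 20-1724 were stimulated with 4 nM TSH (EC80, final) in the presence of compound. cAMP was measured by HTRF competition after lysis and 30 min at RT.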

[16] = molecular target: D(1A) dopamine receptor (Homo sapiens) (UniProt P21728); test: HTS Assay for Allosteric Agonists of the Human D1 Dopamine Receptor: Primary Screen for Agonists (AID 488981)
Summary of the method: (§1)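 Tetracycline-induced HEK293 T-REx cells force-coupled to calcium signalling were incubated overnight at 30 C and dye-loaded at room temperature. Calcium flux over 180 s after compound addition flagged agonists; a further 180 s read after EC20 dopamine flagged potentiators.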

[17] = molecular target: D(1A) dopamine receptor (Homo sapiens) (UniProt P21728); test: HTS Assay for Allosteric Agonists of the Human D1 Dopamine Receptor: Primary Screen for Potentiators (AID 488982)
Summary of the method: as §1

[18] = Validation screen for small molecules that induce DNA re-replication in MCF 10A normal breast cells (AID 463097); also: nearly all actives have a fitted effect of over 60% in size
Summary of the method: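 MCF 10A cells exposed to compound 48 hr at 37 C, 5% CO2, then Hoechst-stained 40 min. Laser-scanning imaging of nuclear DNA content (405 nm ex, 500-530 nm em); re-replication scored as rise in nuclei with elevated fluorescence intensity.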

[19] = molecular target: Flap endonuclease 1 (Homo sapiens) (UniProt P39748); test: qHTS Validation Assay for the Inhibitors of Human Flap endonuclease 1 (FEN1) (AID 488816); also: potency is read from the fitted curve at half-maximal effect
Chain of Flap endonuclease 1 (Homo sapiens) (P39748 whole entry, looked up): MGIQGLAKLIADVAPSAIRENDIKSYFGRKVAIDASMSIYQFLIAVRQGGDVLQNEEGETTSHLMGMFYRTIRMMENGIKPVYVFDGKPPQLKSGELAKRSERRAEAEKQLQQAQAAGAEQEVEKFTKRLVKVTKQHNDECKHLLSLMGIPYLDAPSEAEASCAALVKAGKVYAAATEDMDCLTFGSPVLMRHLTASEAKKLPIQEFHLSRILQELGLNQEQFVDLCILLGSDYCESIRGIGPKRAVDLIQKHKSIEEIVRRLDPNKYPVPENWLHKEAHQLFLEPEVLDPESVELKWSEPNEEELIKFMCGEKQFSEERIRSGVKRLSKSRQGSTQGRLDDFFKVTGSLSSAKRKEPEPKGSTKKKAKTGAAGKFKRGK
Summary of the method: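 Steps: add FEN1 (10 nM reagent) or buffer only; pin compounds; hold 15 min at room temperature; start with substrate, 50 nM final; read at 0 and 15 min; correct, normalize and fit a four-parameter Hill curve.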

[20] = qHTS Validation Assay to Find Inhibitors of Chronic Active B-Cell Receptor Signaling (AID 485345; active = well fitted curve in the direction sought with a large enough effect in the main read-out, with a control signal flat, not every such curve was filed as active)
Summary of the method: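 TMD8 ABC-DLBCL cells with dox-inducible green luciferase–IκBα fusion and red native luciferase; compounds 46 uM–3 nM, 4 h at 37C with doxycycline in 0.5% FBS IMDM. Green/red ratio normalized to basal and 10 uM MG-132.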

Measured: Potency

NC(=NCc1ccccc1)NC(=O)c1nc(Cl)c(N)nc1N
active: [7] 2.62 µM | [8] 2.94 µM
not listed: [18] | [19] | [20]
inactive: all other assays above

COc1cc2nc(N3CCN(C(=O)C4CCCO4)CC3)nc(N)c2cc1OC (centres undefined)
not listed: [7] | [15] | [20]
inactive: all other assays above

Nc1nc(N)c(N=O)c(OCC2CCCCC2)n1
not listed: [1] | [7] | [8] | [12] | [14] | [15] | [18] | [20]
inactive: all other assays above

COc1ccc2cc([C@H](C)C(=O)O)ccc2c1
active: [12] 0.006 µM
not listed: [5] | [6] | [11]
inactive: all other assays above

NNc1nncc2ccccc12
not listed: [7] | [8] | [9]
inactive: all other assays above

CC(=O)N1CCN(c2ccc(OC[C@H]3CO[C@](Cn4ccnc4)(c4ccc(Cl)cc4Cl)O3)cc2)CC1
inactive: [1] | [2] | [3] | [4] | [5] | [6] | [9] | [10] | [13] | [15] | [17]

COc1ccccc1N1CCN(CCN(C(=O)C2CCCCC2)c2ccccn2)CC1
inactive: all assays above

Cc1cccc(C#Cc2ccccc2)n1
not listed: [5] | [6] | [7] | [8] | [12]
inactive: all other assays above

O=C1c2c(O)cc(O)cc2OC(c2ccc(O)c(O)c2)C1O (centres undefined)
active: [10] 8.44 µM | [19] 2.67 µM | [12] 0.0084 µM
not listed: [6] | [7] | [17] | [18]
inactive: all other assays above

C[C@H](Cc1ccc(O)c(O)c1)[C@@H](C)Cc1ccc(O)c(O)c1
inactive: [2] | [4] | [5] | [9] | [13] | [14] | [15]
active: [7] 13.1 µM | [10] 9.47 µM | [19] 0.752 µM | [11] 25.1 µM and 23.8 µM | [12] 31.6 µM

From PubChem BioAssay (NCATS)
